{"source": "the supplement of paper PMC7156485", "details_in_all_cases": "concentration: 10 µM; 24 h", "key": {"[1]": {"system": "HCC1569", "test": "cell number relative to DMSO (% of DMSO); higher = more cells (less growth inhibition / toxicity)", "summary_of_the_method": "(§1)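 Using 384-well plates with 800 cells per well in RPMI plus 10% FBS, HCC1569 and TDF cells were exposed to compounds at 10 µM, in triplicate, for 24 h at 37 °C. Imaging of six fields per well at ×10 followed H1.0 and DAPI staining. The reported quantity, H1.0 nuclear intensity or cell number, is a median of replicates given as percent of the plate control, and HCC1569 values were smoothed for positional effects.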"}, "[2]": {"system": "TDF", "test": "cell number relative to DMSO (% of DMSO); higher = more cells (less growth inhibition / toxicity)", "summary_of_the_method": "as §1"}, "[3]": {"system": "TDF", "test": "H1.0 immunofluorescence intensity relative to DMSO (% of DMSO); higher = stronger H1.0 induction, active = 120 or more", "summary_of_the_method": "as §1"}, "[4]": {"system": "HCC1569", "test": "H1.0 immunofluorescence intensity relative to DMSO (% of DMSO); higher = stronger H1.0 induction, active = 140 or more", "summary_of_the_method": "as §1"}}, "data": [{"smiles": "CC(C)C(CO)Nc1nc(Nc2cccc(Cl)c2)c2ncn(C(C)C)c2n1", "note": "(stereo unspecified)", "values": [{"measurement": "cell number", "setting": "[1]", "value": 65.5}, {"measurement": "cell number", "setting": "[2]", "value": 60.6}, {"measurement": "H1.0 immunofluorescence intensity", "setting": "[3]", "value": "120 (inactive)"}, {"measurement": "H1.0 immunofluorescence intensity", "setting": "[4]", "value": "174 (active)"}]}, {"smiles": "CCCCCC(=O)C=CC=CCC=CCC=CCCCC(=O)O", "note": "[15-Ketoeicosatetraenoic acid]", "values": [{"measurement": "cell number", "setting": "[1]", "value": 99.5}, {"measurement": "cell number", "setting": "[2]", "value": 102}, {"measurement": "H1.0 immunofluorescence intensity", "setting": "[3]", "value": "94 (inactive)"}, {"measurement": "H1.0 immunofluorescence intensity", "setting": "[4]", "value": "86.9 (inactive)"}]}, {"smiles": "CCC1Cc2cc(O)ccc2C2=C1c1ccc(O)cc1CC2CC", "note": "[(R,R)-cis-Diethyl tetrahydro-2,8-chrysenediol]", "values": [{"measurement": "cell number", "setting": "[1]", "value": 87.5}, {"measurement": "cell number", "setting": "[2]", "value": 110}, {"measurement": "H1.0 immunofluorescence intensity", "setting": "[3]", "value": "87.9 (inactive)"}, {"measurement": "H1.0 immunofluorescence intensity", "setting": "[4]", "value": "107 (inactive)"}]}, {"smiles": "CNC1CC2OC(C)(C1OC)n1c3ccccc3c3c4c(c5c6ccccc6n2c5c31)C(=O)NC4O", "note": "(stereo unspecified)", "values": [{"measurement": "cell number", "setting": "[1]", "value": 20.4}, {"measurement": "cell number", "setting": "[2]", "value": 8.22}, {"measurement": "H1.0 immunofluorescence intensity", "setting": "[3]", "value": "139 (active)"}, {"measurement": "H1.0 immunofluorescence intensity", "setting": "[4]", "value": "121 (inactive)"}]}, {"smiles": "Cc1cnc(C(=O)O)c[n+]1[O-]", "note": "[Acipimox]", "values": [{"measurement": "cell number", "setting": "[1]", "value": 100}, {"measurement": "cell number", "setting": "[2]", "value": 108}, {"measurement": "H1.0 immunofluorescence intensity", "setting": "[3]", "value": "95.2 (inactive)"}, {"measurement": "H1.0 immunofluorescence intensity", "setting": "[4]", "value": "104 (inactive)"}]}, {"smiles": "CN(C)CCCN1c2ccccc2Sc2ccc(Cl)cc21.Cl", "note": "[Chlorpromazine.HCl]", "values": [{"measurement": "cell number", "setting": "[1]", "value": 96.5}, {"measurement": "cell number", "setting": "[2]", "value": 99.7}, {"measurement": "H1.0 immunofluorescence intensity", "setting": "[3]", "value": "106 (inactive)"}, {"measurement": "H1.0 immunofluorescence intensity", "setting": "[4]", "value": "113 (inactive)"}]}, {"smiles": "CCC(=O)Nc1ccc2ncnc(Nc3cccc(Br)c3)c2c1", "values": [{"measurement": "cell number", "setting": "[1]", "value": 89.4}, {"measurement": "cell number", "setting": "[2]", "value": 105}, {"measurement": "H1.0 immunofluorescence intensity", "setting": "[3]", "value": "93.1 (inactive)"}, {"measurement": "H1.0 immunofluorescence intensity", "setting": "[4]", "value": "128 (inactive)"}]}, {"smiles": "Cn1cc(-c2ccc3nnc(C(F)(F)c4ccc5ncccc5c4)n3n2)cn1", "values": [{"measurement": "cell number", "setting": "[1]", "value": 102}, {"measurement": "cell number", "setting": "[2]", "value": 96}, {"measurement": "H1.0 immunofluorescence intensity", "setting": "[3]", "value": "96.1 (inactive)"}, {"measurement": "H1.0 immunofluorescence intensity", "setting": "[4]", "value": "101 (inactive)"}]}, {"smiles": "CCCCCC=CCC(O)C=CC=CC=CC(O)CCCC(=O)O", "note": "(stereo unspecified) [Leukotriene B4]", "values": [{"measurement": "cell number", "setting": "[1]", "value": 105}, {"measurement": "cell number", "setting": "[2]", "value": 98.8}, {"measurement": "H1.0 immunofluorescence intensity", "setting": "[3]", "value": "93.3 (inactive)"}, {"measurement": "H1.0 immunofluorescence intensity", "setting": "[4]", "value": "102 (inactive)"}]}]}
